# Experimental data from ChEMBL document CHEMBL4513216, “Probing the Open Global Health Chemical Diversity Library for Multistage-Active Starting Points for Next-Generation Antimalarials” (ACS Infect Dis, 2020).
# In all, about 69,000 compounds went through this assay and about 8,600 (12%) showed an effect of 50% or more. What follows is part of a selection rich in strong results, with near analogues and random picks from the rest.
# Tested on: Plasmodium berghei
# Experiment: Screen against P. berghei liver stage (PbLuc), transformed with Luciferase, at 10uM
# Assay type: functional, HepG2
# Conditions: tested at 10 uM
row,Compound,INHIBITION [%]
1,Cc1cccc(OCC(O)CNCc2c(C)nn(C)c2N(C)C)c1 (centres undefined),-45.2
2,CCn1cnnc1CNC(=O)N1CCN(c2nccs2)CC1,27.8
3,Cc1cnn(CC2CCCCN2CCCS(C)(=O)=O)c1 (centres undefined),5.03
4,Cc1occc1C(=O)N1CCCC(C2=Nc3ccccc3S(=O)(=O)N2)C1 (centres undefined),-7.679
5,NC(=O)c1cccc(CCNCc2cnc(C3CCC3)s2)c1,82.5
6,COC(=O)c1ccc(CN(C)C(=O)c2cnsn2)cc1,64.1
7,Cc1ncc(CNCCO)c2cc(C(=O)c3ccc(Br)cc3)oc12,59.2
8,Cc1cn2c(=O)c(-c3ccnc(N[C@@H](C)CO)n3)cnc2s1,27.8
9,CCN1CC2(CC1=O)CN(Cc1cnn(C)c1)CCN(C(=O)N(C)C)C2 (centres undefined),20.9
10,COCCN1C(=O)C2(CCN(CC3CC3)CC2)c2ccccc21,55.7
11,COc1ncc(C(=O)N2CCC3(CC2)C(=O)Nc2ccccc23)cn1,12
12,Cc1ccccc1S(=O)(=O)N1CCC(c2[nH]ncc2C)C1 (centres undefined),11.1
13,O=C(NC[C@H]1OC[C@@H](NCc2cccs2)[C@@H]1O)N1CCOCC1,-0.371
14,Cn1ncc(N2CCOCC2)c(Cl)c1=O,8.77
15,O=C1CCC2(CCN(Cc3nccs3)CC2)N1Cc1ccccc1,11.4
16,Cc1ccccc1CN(C)C(C(N)=O)c1ccccc1 (centres undefined),43.1
17,COCCN1CC[C@H]2CN(c3cc(OC)ncn3)C[C@@H]2C1=O,54.1
18,Nc1nccc(N[C@H]2CN(CC(=O)NC3CCCCC3)C[C@@H]2C2CC2)n1,56.2
19,O=C(O)c1ccnc(-c2ccnc(NCCc3nc4c(s3)CCC4)n2)c1,30.9
20,CSCC(CCO)NC(=O)Nc1ccc(Br)cc1 (centres undefined),53.8
21,CC(=O)NC1CCCN(C(=O)NCc2ccc(-n3cccn3)cc2)C1 (centres undefined),0.914
22,O=C(NCc1ccco1)N(CCCO)C1CCCc2ccccc21 (centres undefined),11.9

row,Compound,INHIBITION [%]
1,Cn1ccc2cc(C(=O)Nc3nc[nH]n3)ccc21,11.6
2,Cn1ccnc1SC1CCc2ccccc2NC1=O (centres undefined),4.07
3,CN1CCCC2(CCN(C(=O)Cn3ncc4ccccc4c3=O)C2)C1=O (centres undefined),21.2
4,COc1cc(COCC2CCN(Cc3ccccn3)CC2)cc(OC)c1,6.54
5,COc1cccc(S(=O)(=O)N2C[C@@H](O)[C@H](N(C)C)C2)c1,9.98
6,Cn1nc(C2CCCN(Cc3ccc(F)cc3)C2)c2nccnc21 (centres undefined),43.6
7,COC(=O)C1CCN(C(=O)c2cc(Br)ccc2-n2cnnn2)CC1,53.8
8,COCCNC(=O)Cn1nc(C(C)C)c2cnn(C(C)(C)C)c2c1=O,-7.35
9,N#CC1CCCN(C(=O)Cn2ncc(N3CCCC3)cc2=O)C1 (centres undefined),44.9
10,Cc1ccc(S(=O)(=O)NCCc2nnc[nH]2)c2cccnc12,33.7
11,CS(=O)(=O)NCC(=O)N[C@H]1CN(CC2CC2)C[C@@H]1c1ccccc1,65.3
12,O=C(Cc1ccccc1F)N1CCC[C@@H]1Cn1c(=O)oc2ccccc21,-12
13,COCCn1ccnc1C1CCCN(c2ncnc3c2CCC3)C1 (centres undefined),57.5
14,CCC1=N[C@@]2(CC[C@@H]3CN(Cc4ccccc4F)C[C@@H]32)C(=O)N1CC,13.5
15,COc1ccc(Cl)cc1Nc1nc(N)c(C(C)=O)s1,9.32
16,O=C(NC[C@H]1CCCC[C@H]1O)c1cccc2[nH]c(-c3ccco3)nc12,23.3
17,CC(C)SCCn1ccc2[nH]c(=O)c(C#N)cc2c1=O,23.5
18,Cc1cc(C)nc(N2CCCC(c3cccc(-n4ccnc4)n3)C2)n1 (centres undefined),69.3
19,CN(Cc1ccsc1)C(=O)c1ccc2c(c1)NC(=O)CO2,6.8
20,O=C(CCC1CCCO1)NCCc1ccccn1 (centres undefined),18.3
21,Cc1nc(-c2ccccc2)cc(C2CCNCC2)n1,-25.3
22,O=C(c1ccncc1)N1CCCn2nnc(Cn3cccn3)c2C1,33

row,Compound,INHIBITION [%]
1,CC(C)CN1CC(C(=O)NCCNc2ncccn2)CC1=O (centres undefined),21.6
2,Cc1ccc(CC(=O)N2CCc3nnc(N(C)C)cc3C2)s1,12.85
3,Cc1cc(C2CCCN(C(=O)Cc3csc(C(C)C)n3)C2)n[nH]1 (centres undefined),-23.8
4,Cc1cnn(CC2CCCN2C(=O)c2cccc(-n3ccc(C)n3)c2)c1 (centres undefined),-17
5,COCC(=O)N1CCc2c(nnn2C)C1COCCN1CCCC1 (centres undefined),29
6,CCN(C(=O)Cn1cc(Cl)cn1)c1ccccc1,4.81
7,Cc1nnc(NCCn2nc(C)c(Cl)c2C)o1,26.8
8,c1ccc(-c2nnc(CN3C[C@H]4CC[C@@H](C3)N(CC3CCC3)C4)o2)cc1,46.6
9,Cc1cccc(C2(C(=O)NC(C)Cn3ccnc3)CC2)c1 (centres undefined),35.9
10,OC1CCCN(CCNc2ncc(Cl)cc2F)C1 (centres undefined),22.1
11,COc1ncccc1CNC(=O)c1ccc(C)[nH]c1=O,20.5
12,COCCNC(=O)[C@H]1CN(Cc2csc(C)n2)C[C@H]2OCC[C@@H]12,24.9
13,O=C(C1CC1)N1CCC(c2nc(O)c3c(n2)CCN(C2CCCC2)C3)C1 (centres undefined),22.7
14,CN(CCc1noc(C2CC2)n1)C(=O)CCc1cc2n(n1)CCCNC2,46.6
15,N#Cc1ccccc1N1CC2(CCCCN2CC2CC2)CC1=O (centres undefined),15.3
16,OC1CCN(Cc2ccc(CNc3ccc(Cl)cn3)cc2)CC1,54.3
17,Cn1cc(CN2CCc3c(COCC4CC4)cncc3C2)cn1,7.15
18,c1cncc(COCc2cncc3c2CCN(Cc2ccoc2)C3)c1,54.8
19,Cc1nn(C)c(C)c1C1CCCN1Cc1nc(-c2ccccn2)no1 (centres undefined),11.9
20,Cc1cc(N2CCN(Cc3nccn3C)CC2)cc(C)n1,4.92
21,C(=C\c1ccc(CN2CCCC2)cn1)/c1ccccc1,84.2
22,COc1ccc(Nc2nc3c(C)nn(C)c3c(=O)n2C)cc1,9.04

row,Compound,INHIBITION [%]
1,Cn1cc(Br)c(=O)c(NS(=O)(=O)c2ccc3c(c2)CCC3)c1,28.3
2,CC(C)(C)OC(=O)NCCc1csc(N2CCCC2)n1,65.4
3,Cc1nc(NC2(CN3CCCCC3)CCCCC2)c2cnn(C)c2n1,40.5
4,O=c1c(NCc2ccccn2)c(NCC(O)CN2CCOCC2)c1=O (centres undefined),50.8
5,COc1cc(S(=O)(=O)N2C[C@@H](C)[C@@](C)(O)C2)c(C)cc1C,54.5
6,Cn1ncc2c1C(COCC1CC1)CN(Cc1cccnc1)C2 (centres undefined),43.9
7,COC(=O)c1cccc(C(=O)NCc2ccc3c(c2)CCCN3C)c1,34.7
8,CCn1ncc2c1CCCC2NCc1ccc(OC)cc1OC (centres undefined),42
9,Cc1ccc2nc(CN3CCC(O)(Cn4ccnc4)CC3)cc(O)c2c1,43.4
10,COc1c(Br)cccc1CCNC(=O)c1ncoc1C,-53.1
11,Fc1cc(F)cc(CN2CCC(c3cc4ncccc4cn3)CC2)c1,32.3
12,CNC(=O)c1nc2c(s1)CCN(C(=O)Cc1ccc(OC)cc1)CC2,14.2
13,O=C(Nc1c(N2CCCC2)cccc1N1CCCC1)c1cnsn1,42.4
14,NC(=O)C1(c2cnccn2)CCCN1Cc1ccc(F)c(F)c1 (centres undefined),20.8
15,c1cc(CNCc2ccc(Cn3cncn3)cc2)c2c(c1)OCCO2,16
16,Cc1cc(CN2C[C@H](OCC3CCOCC3)[C@H]3COC[C@H]32)oc1C,44.4
17,CCCc1nnsc1C(=O)N1CCCC1(C)C(=O)N1CCOCC1 (centres undefined),-53.1
18,Cc1oc2c(c1C(=O)N1C[C@H](O)[C@]3(CCCO3)C1)CCCC2,3.95
19,CNC(=O)Cn1ccc2ccc(NC(=O)NC(C)C(C)C)cc21 (centres undefined),15.5
20,O=C(NCc1ccccn1)NCc1ccc(Cl)s1,17.5
21,CN(Cc1ccco1)C(=O)NC(Cn1ccnc1)C(C)(C)C (centres undefined),-27.8
22,COCCN1C[C@@H]2COC[C@@H](CC(=O)NCc3cccnc3)[C@@H]2C1,47.4

row,Compound,INHIBITION [%]
1,Cc1cc(C(=O)Nc2ccn(CCCN3CCCC3)n2)no1,38.4
2,CC(NC(=O)NCCNc1ncccn1)c1cccs1 (centres undefined),56.6
3,NC(=O)CN1CCCN(C(=O)Cc2ccc(F)c(Br)c2)CC1,14.4
4,Cc1ccc(C(NC(=O)C2CC2)c2cccc(S(C)(=O)=O)c2)cc1 (centres undefined),52.5
5,O=C(c1ccncc1)N1CCOC2(COCCN(c3cccnc3)C2)C1 (centres undefined),31.4
6,Cc1ccnc(N2CCCC(c3nncn3C3CC3)C2)n1 (centres undefined),46.6
7,CCc1cnc(CN(C(C)=O)C2CCN(Cc3nccn3C)C2)o1 (centres undefined),-6.865
8,Cc1noc(C)c1CN1Cc2ccnn2CC(C(=O)NCC2CC2)C1 (centres undefined),85.8
9,COCCN1CCCC2(CCN(Cc3nnc(C4CC4)o3)C2)C1=O (centres undefined),51.2
10,CCN(C(=O)c1ccc(-n2ncc(C#N)c2N)cc1)C1CCCC1,25.1
11,COCCC(=O)N1CCC2(CC1)CC(c1ccccc1)CN(C1CC1)C2 (centres undefined),14
12,CN(C)C(=O)CO[C@H]1CN(Cc2cccc(F)c2)[C@@H]2CCCO[C@H]12,43.1
13,Cc1cc(C)c(CNc2cnc3ccccc3n2)c(=O)[nH]1,-1.35
14,CN(C)C(=O)[C@H]1C[C@H]2CN(CCc3ccccc3)C[C@@H]1O2,66
15,Cc1ccnc(C2(C)CCCN2C(=O)c2cnccn2)n1 (centres undefined),6.32
16,COCC(c1cccc(C(F)(F)F)c1)N(C)C(=O)c1ccccn1 (centres undefined),-5.285
17,CCCN(CCc1ccccn1)C(=O)Cn1cnnn1,-17.8
18,CC(C)Oc1ccc(CN)c(C(F)(F)F)c1,10
19,O=C(C1CC1)N1C[C@@H](F)[C@@H](OCc2nc3ccccc3o2)C1,13.1
20,O=C(C1CC1)N1CCc2c(ncnc2NCCc2nc3c(s2)CCC3)C1,52.2
21,Cc1cc(O)c(OCC(=O)Nc2nc3c(s2)CCCC3)cn1,40
